# Measurements published in the supplement of paper PMC8728848.
# This is one part of a sample in which the strongest signals are shown more often than they occur.
# Legend:
# Assay in all cases: glycan array binding signal (z-score within array); higher = stronger binding
# Conditions in all cases: glycan notation: IUPAC condensed, linker removed
# [1] = molecular target: Gal(b1-4)GlcNAc(b1-3)Gal(b1-4)GlcNAc(b1-3)Gal(b1-4)GlcNAc(b1-3)Gal(b1-4)GlcNAc(b1-3)Gal(b1-4)GlcNAc(b1-2)Man(a1-3)[Gal(b1-4)GlcNAc(b1-3)Gal(b1-4)GlcNAc(b1-3)Gal(b1-4)GlcNAc(b1-3)Gal(b1-4)GlcNAc(b1-3)Gal(b1-4)GlcNAc(b1-2)Man(a1-6)]Man(b1-4)GlcNAc(b1-4)GlcNAc
# Outline: (§1)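 From the Consortium for Functional Glycomics database, 3228 arrays were curated, keeping only those whose protein sequence was available. Binding is given as a within-array Z-score averaged across arrays sharing a protein sequence and across linkers. Negative Z-scores can be read as non-binding.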
# [2] = molecular target: Gal(b1-4)GlcNAc(b1-3)Gal(b1-4)GlcNAc(b1-3)GalNAc
# Outline: as §1
# [3] = molecular target: Gal(b1-4)GlcNAc(b1-3)Gal(b1-4)GlcNAc(b1-3)[Gal(b1-4)GlcNAc(b1-3)Gal(b1-4)GlcNAc(b1-6)]GalNAc
# Outline: as §1
# [4] = molecular target: Gal(b1-4)GlcNAc(b1-3)Gal(b1-4)[Fuc(a1-3)]GlcNAc(b1-3)Gal(b1-4)[Fuc(a1-3)]GlcNAc
# Outline: as §1
# [5] = molecular target: GalNAc(a1-3)GalNAc
# Outline: as §1
# [6] = molecular target: GalNAc(b1-3)GlcNAc
# Outline: as §1
# [7] = molecular target: GalNAc(b1-4)GlcNAc
# Outline: as §1
# [8] = molecular target: GalNAc3S(b1-4)GlcNAc3S
# Outline: as §1
# [9] = molecular target: GalNAc3S(b1-4)[Fuc(a1-3)]GlcNAc
# Outline: as §1
# [10] = molecular target: GlcA3S(b1-3)Gal(b1-4)GlcNAc(b1-3)Gal(b1-4)Glc
# Outline: as §1
# [11] = molecular target: GlcNAc(a1-4)Gal(b1-4)GlcNAc
# Outline: as §1
# [12] = molecular target: GlcNAc(a1-4)Gal(b1-4)GlcNAc(b1-3)Gal(b1-4)[Fuc(a1-3)]GlcNAc(b1-3)Gal(b1-4)[Fuc(a1-3)]GlcNAc
# Outline: as §1
# [13] = molecular target: GlcNAc(b1-3)Gal(b1-4)GlcNAc(b1-2)Man(a1-3)[GlcNAc(b1-3)Gal(b1-4)GlcNAc(b1-2)Man(a1-6)]Man(b1-4)GlcNAc(b1-4)[Fuc(a1-6)]GlcNAc
# Outline: as §1
# [14] = molecular target: GlcNAc(b1-3)Gal(b1-4)GlcNAc(b1-2)[GlcNAc(b1-3)Gal(b1-4)GlcNAc(b1-6)]Man(a1-6)[GlcNAc(b1-3)Gal(b1-4)GlcNAc(b1-2)Man(a1-3)]Man(b1-4)GlcNAc(b1-4)GlcNAc
# Outline: as §1
# [15] = molecular target: GlcNAc(b1-3)Gal(b1-4)GlcNAc(b1-3)Gal(b1-4)GlcNAc(b1-2)[GlcNAc(b1-3)Gal(b1-4)GlcNAc(b1-3)Gal(b1-4)GlcNAc(b1-6)]Man(a1-6)[GlcNAc(b1-3)Gal(b1-4)GlcNAc(b1-3)Gal(b1-4)GlcNAc(b1-2)Man(a1-3)]Man(b1-4)GlcNAc(b1-4)[Fuc(a1-6)]GlcNAc
# Outline: as §1
# [16] = molecular target: GlcNAc(b1-3)Gal(b1-4)GlcNAc(b1-3)Gal(b1-4)GlcNAc(b1-3)Gal(b1-4)GlcNAc(b1-3)Gal(b1-4)GlcNAc(b1-2)Man(a1-3)[GlcNAc(b1-3)Gal(b1-4)GlcNAc(b1-3)Gal(b1-4)GlcNAc(b1-3)Gal(b1-4)GlcNAc(b1-3)Gal(b1-4)GlcNAc(b1-2)Man(a1-6)]Man(b1-4)GlcNAc(b1-4)[Fuc(a1-6)]GlcNAc
# Outline: as §1
# [17] = molecular target: Man(a1-2)Man(a1-3)[Man(a1-6)]Man(a1-6)[Man(a1-2)Man(a1-3)]Man(b1-4)GlcNAc(b1-4)GlcNAc
# Outline: as §1
# [18] = molecular target: Man(a1-2)Man(a1-6)[Man(a1-3)]Man(a1-6)[Man(a1-2)Man(a1-2)Man(a1-3)]Man
# Outline: as §1
# [19] = molecular target: Man(a1-6)Man
# Outline: as §1
# [20] = molecular target: Neu5Ac(a2-3)Gal(b1-3)GalNAc(b1-4)[Neu5Ac(a2-3)]Gal(b1-4)Glc
# Outline: as §1
# [21] = molecular target: Neu5Ac(a2-3)Gal(b1-3)[Fuc(a1-4)]GlcNAc(b1-3)Gal(b1-4)[Fuc(a1-3)]GlcNAc
# Outline: as §1
# [22] = molecular target: Neu5Ac(a2-3)Gal(b1-4)GlcNAc
# Outline: as §1
# [23] = molecular target: Neu5Ac(a2-3)Gal(b1-4)GlcNAc(b1-2)Man(a1-3)[GlcNAc(b1-4)][Neu5Ac(a2-3)Gal(b1-4)GlcNAc(b1-2)Man(a1-6)]Man(b1-4)GlcNAc(b1-4)GlcNAc
# Outline: as §1
# [24] = molecular target: Neu5Ac(a2-3)Gal(b1-4)GlcNAc(b1-2)Man(a1-3)[Neu5Ac(a2-3)Gal(b1-4)GlcNAc(b1-2)Man(a1-6)]Man(b1-4)GlcNAc(b1-4)GlcNAc
# Outline: as §1
# [25] = molecular target: Neu5Ac(a2-3)Gal(b1-4)GlcNAc(b1-2)[Neu5Ac(a2-3)Gal(b1-4)GlcNAc(b1-6)]Man(a1-6)[Neu5Ac(a2-3)Gal(b1-4)GlcNAc(b1-2)Man(a1-3)]Man(b1-4)GlcNAc(b1-4)GlcNAc
# Outline: as §1
# [26] = molecular target: Neu5Ac(a2-3)Gal(b1-4)GlcNAc(b1-3)GalNAc
# Outline: as §1
# [27] = molecular target: Neu5Ac(a2-3)Gal(b1-4)[Fuc(a1-3)]GlcNAc(b1-3)Gal(b1-4)GlcNAc
# Outline: as §1
# [28] = molecular target: Neu5Ac(a2-6)Gal(b1-4)GlcNAc(b1-2)Man(a1-3)Man(b1-4)GlcNAc(b1-4)GlcNAc
# Outline: as §1
# [29] = molecular target: Neu5Ac(a2-6)Gal(b1-4)GlcNAc(b1-2)[Neu5Ac(a2-6)Gal(b1-4)GlcNAc(b1-4)]Man(a1-3)[GlcNAc(b1-4)][Neu5Ac(a2-6)Gal(b1-4)GlcNAc(b1-4)Man(a1-6)]Man(b1-4)GlcNAc(b1-4)GlcNAc
# Outline: as §1
# [30] = molecular target: Neu5Ac(a2-6)Gal(b1-4)GlcNAc(b1-2)[Neu5Ac(a2-6)Gal(b1-4)GlcNAc(b1-6)]Man(a1-6)[Neu5Ac(a2-6)Gal(b1-4)GlcNAc(b1-2)Man(a1-3)][GlcNAc(b1-4)]Man(b1-4)GlcNAc(b1-4)GlcNAc
# Outline: as §1
# [31] = molecular target: Neu5Ac(a2-6)Gal(b1-4)GlcNAc(b1-3)Gal(b1-4)GlcNAc(b1-3)Gal(b1-4)GlcNAc(b1-2)Man(a1-3)[Neu5Ac(a2-6)Gal(b1-4)GlcNAc(b1-3)Gal(b1-4)GlcNAc(b1-3)Gal(b1-4)GlcNAc(b1-2)Man(a1-6)]GalNAc
# Outline: as §1
# [32] = molecular target: Neu5Ac(a2-6)Gal(b1-4)GlcNAc(b1-3)GalNAc
# Outline: as §1
# [33] = molecular target: Neu5Ac(a2-8)Neu5Ac(a2-8)Neu5Ac(a2-3)Gal(b1-4)Glc
# Outline: as §1
binder,measurement,setting,value
GS7807Q-bfa-507-19-507 (Bacteroides fragilis) (protein) ASCNKFDDLNTNPDAATKVTAPMLATKLILNITQQGSAKNFVYHSMLSKQIAWSENASDEQYNLFGRTDFDGYTILTNCQKMVDAANEGDKDSYAALAKFMKAYKLFYKSLEVGDIPYSDALKGEEGVQKPKYDTQKEVMRQVLEDLEEAYTLFSSGSDFDGDPIFGGDTENWKKTVVAFELKVLTHLCKKDTDADLKVKERFARLVSSGSLMTSNADNFQLVYSNKAGQLYPFYYTQNKHSDYLMMSSVIIDNLKKFNDYRMFYYASPAKAQTDKGIKDSEWDAYLSIDPSDSYSNISVLYGKGEFCLANLRYTRVPEGEPLMRLSYAEQNFILAEGAVRGWISEDASTYYKKGIEASMNFIADNTPDKEEYTHGRTITQEYIQEYLAQPVIQLSGDKEKDLEMILLQRYLASFLQHPYDAYYDYRRTGYPVLPINPSTNLNTEKNKIPTRWMYPEAEFSYNPDNANEAVQRQYNGSDDVNKLMWILQ,glycan array binding signal (z-score),[1],-0.15
same,glycan array binding signal (z-score),[2],-0.268
same,glycan array binding signal (z-score),[3],-0.074
same,glycan array binding signal (z-score),[4],-0.174
same,glycan array binding signal (z-score),[5],-0.06
same,glycan array binding signal (z-score),[6],-0.454
same,glycan array binding signal (z-score),[7],3.09
same,glycan array binding signal (z-score),[8],-0.279
same,glycan array binding signal (z-score),[9],-0.654
same,glycan array binding signal (z-score),[10],0.23
same,glycan array binding signal (z-score),[11],-0.604
same,glycan array binding signal (z-score),[12],3.02
same,glycan array binding signal (z-score),[13],2.43
same,glycan array binding signal (z-score),[14],1.65
same,glycan array binding signal (z-score),[15],2.73
same,glycan array binding signal (z-score),[16],-0.41
same,glycan array binding signal (z-score),[17],-0.639
same,glycan array binding signal (z-score),[18],0.113
same,glycan array binding signal (z-score),[19],0.531
same,glycan array binding signal (z-score),[20],-0.316
same,glycan array binding signal (z-score),[21],-0.38
same,glycan array binding signal (z-score),[22],-0.496
same,glycan array binding signal (z-score),[23],-0.905
same,glycan array binding signal (z-score),[24],-0.347
same,glycan array binding signal (z-score),[25],1.35
same,glycan array binding signal (z-score),[26],-0.737
same,glycan array binding signal (z-score),[27],-0.425
same,glycan array binding signal (z-score),[28],-0.09
same,glycan array binding signal (z-score),[29],0.481
same,glycan array binding signal (z-score),[30],0.863
same,glycan array binding signal (z-score),[31],3.17
same,glycan array binding signal (z-score),[32],0.841
same,glycan array binding signal (z-score),[33],-0.141
